Test systems include SR leukemia; RPMI-8226 leukemia; OVCAR-8 ovarian; OVCAR-5 ovarian; OVCAR-4 ovarian; SK-OV-3 ovarian; IGROV1 ovarian; OVCAR-3 ovarian; HS 578T breast; NCI/ADR-RES ovarian; T-47D breast; BT-549 breast; MDA-MB-435 melanoma; SW-620 colon; MCF7 breast; HCT-116 colon; HCC-2998 colon; KM12 colon; MDA-MB-468 breast.
Common to all, as to assay: NCI-60 one-dose screen, 48 h (100 = growth as untreated, 0 = no growth, -100 = all killed)
Conditions in all cases: 10 µM unless noted

Structures are written as SMILES. Where “and” joins values, the source holds several entries; their conditions need not be identical. Identical values can stand only once. This is part of a sample that, as a whole, favours compounds with a hit. Of some 83,000 tested, about 20% had one in any assay.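 Cells were grown in 96-well plates and exposed to the test compound at a single concentration for 48 hours; results are reported as percent growth, with values below 10 considered active.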 Values without a mark were called inactive. Calls of active or inactive are those of the source.

`Cc1ccc(-c2nc(C#N)c(S(=O)(=O)N3CCN(S(=O)(=O)c4ccc(Cl)cc4)CC3)o2)cc1`: the growth was 47.3% in the assay with SR leukemia; 97% with RPMI-8226 leukemia; 82.2% in the assay with OVCAR-8 ovarian; 105% in the assay with OVCAR-5 ovarian; 86.8% with OVCAR-4 ovarian; 87.2% in the assay with SK-OV-3 ovarian. Also, the growth was 95.8% with IGROV1 ovarian; 114% with OVCAR-3 ovarian; 65.2% in the assay with HS 578T breast; 91% in the assay with NCI/ADR-RES ovarian; 92.1% in the assay on T-47D breast; 99.8% in the assay with BT-549 breast. The growth in the assay on MDA-MB-435 melanoma is 94.8%; with SW-620 colon it was 109%; in the assay with MCF7 breast it was 75.8%; in the assay on HCT-116 colon it was 84.9%; with HCC-2998 colon, 106%; in the assay with KM12 colon it was 109%. For the same molecule, the growth with MDA-MB-468 breast was 61.9%.
As for `CCOC(=O)/C=C/c1cccc2c1C(=O)NC(C)(c1cc3cc(Cl)ccc3oc1=O)N2` (stereo unspecified), the growth was 1.88% (active) in the assay on SR leukemia; 17.7% in the assay with RPMI-8226 leukemia; 39.1% in the assay with OVCAR-8 ovarian; 50.4% in the assay on OVCAR-5 ovarian; 36.7% in the assay with OVCAR-4 ovarian; -0.634% (active) in the assay with SK-OV-3 ovarian. Also, the growth is 13% in the assay with IGROV1 ovarian; 34.4% with OVCAR-3 ovarian; 41% with HS 578T breast; 22.7% with NCI/ADR-RES ovarian; 16.3% in the assay on T-47D breast; 24.7% in the assay on BT-549 breast. Moreover, the growth in the assay on MDA-MB-435 melanoma was 42.1%; with SW-620 colon, 40.9%; with MCF7 breast, 26.5%; in the assay on HCT-116 colon, 17.6%; in the assay with HCC-2998 colon, 38.7%; in the assay on KM12 colon, 26%. The growth with MDA-MB-468 breast was 3.88% (active).
Take `COc1ccc(C(=O)/C=C/c2ccc(OCc3ccccc3)c(OC)c2)cc1OC`: the growth with SR leukemia is 8.91% (active); in the assay on RPMI-8226 leukemia, 9.53% (active); in the assay with OVCAR-8 ovarian, -1.43% (active); with OVCAR-5 ovarian, 4.82% (active); with OVCAR-4 ovarian, 25.6%; in the assay on SK-OV-3 ovarian, 83.5%. Further, the growth in the assay with IGROV1 ovarian was 23.3%; in the assay with OVCAR-3 ovarian, 25.8%; with HS 578T breast, 75.5%; in the assay with NCI/ADR-RES ovarian, 19.7%; in the assay on T-47D breast, 30.4%; in the assay with BT-549 breast, 12.6%. The growth is 30.9% in the assay on MDA-MB-435 melanoma; 10.4% in the assay with SW-620 colon; 10.5% with MCF7 breast; 12.3% with HCT-116 colon; 15.2% in the assay on HCC-2998 colon; 16% in the assay on KM12 colon. The growth in the assay on MDA-MB-468 breast was 23.8% and 11.1%.
Consider `COc1ccc2c(c1)c(/C=N/Nc1ccc3ccccc3n1)cn2C`, for which the growth in the assay on SR leukemia is -17.3% (active); in the assay with RPMI-8226 leukemia, -26.7% (active); in the assay with OVCAR-8 ovarian, 28.9%; in the assay on OVCAR-5 ovarian it was 7.2% (active); with OVCAR-4 ovarian, 12.3%; in the assay on SK-OV-3 ovarian, 54%. Further, the growth is 16.4% in the assay on IGROV1 ovarian; -34.2% (active) in the assay with OVCAR-3 ovarian; 18.2% with HS 578T breast; 2.35% (active) in the assay with NCI/ADR-RES ovarian; 3.98% (active) with T-47D breast; 51.4% in the assay with BT-549 breast. Further, the growth with MDA-MB-435 melanoma was 11.2%; in the assay on SW-620 colon, -67.3% (active); in the assay on HCT-116 colon, -99.5% (active); with HCC-2998 colon, -59.6% (active); in the assay on KM12 colon, -66.5% (active); in the assay on MDA-MB-468 breast, -41.6% (active).
For `C=C1CCC2C3(C)COC(c4ccc(F)cc4)OC3CCC2(C)C1C/C=C1/C(=O)OCC1O` (stereo unspecified), the growth in the assay with SR leukemia was 7.55% (active); with RPMI-8226 leukemia, 6.7% (active); with OVCAR-8 ovarian it was -61.5% (active); in the assay on OVCAR-5 ovarian, -6.07% (active); in the assay on OVCAR-4 ovarian, 0.389% (active); in the assay on SK-OV-3 ovarian it was 40.5%. For the same molecule, the growth was -26.3% (active) with IGROV1 ovarian; -82% (active) in the assay on OVCAR-3 ovarian; -5.65% (active) with HS 578T breast; -22.4% (active) with NCI/ADR-RES ovarian; -16.5% (active) in the assay on T-47D breast; -85.8% (active) in the assay on BT-549 breast. In addition, the growth in the assay on MDA-MB-435 melanoma is -35.5% (active); with SW-620 colon, -69.8% (active); in the assay on MCF7 breast, -30.7% (active); in the assay on HCT-116 colon, -74.2% (active); with HCC-2998 colon, -69.7% (active); with KM12 colon, -44.7% (active). In addition, the growth in the assay on MDA-MB-468 breast is -50.5% (active).
With `O=C(Cn1c(/C=C/c2ccccc2)nc2ccccc2c1=O)Nc1ccc(Cl)cc1`, the growth with SR leukemia is 87.6%; in the assay with RPMI-8226 leukemia, 86.8%; with OVCAR-8 ovarian it was 58.3%; in the assay on OVCAR-5 ovarian, 68.7%; in the assay with OVCAR-4 ovarian, -22.4% (active); in the assay with SK-OV-3 ovarian it was 40.2%. In addition, the growth was 67.7% in the assay on IGROV1 ovarian; 29.2% in the assay with OVCAR-3 ovarian; 37.8% in the assay on HS 578T breast; 66.6% in the assay with NCI/ADR-RES ovarian; -11.5% (active) in the assay on T-47D breast; 89% with BT-549 breast. For the same molecule, the growth is 85.2% with MDA-MB-435 melanoma; 72.1% in the assay with SW-620 colon; 30.4% with HCT-116 colon; 99.2% in the assay on HCC-2998 colon; 84.3% in the assay with KM12 colon; 57.3% in the assay on MDA-MB-468 breast.
With `CC(=O)Nc1ccc(-n2cnc3ccc(-c4ccc(O)cc4)cc32)cc1`, the growth is 15.8% with SR leukemia; 38.9% in the assay with RPMI-8226 leukemia; 42.1% with OVCAR-8 ovarian; 72.2% with OVCAR-5 ovarian; 67.3% with OVCAR-4 ovarian; 66.8% with SK-OV-3 ovarian. Further, the growth was 27.2% in the assay with IGROV1 ovarian; 54.3% in the assay on OVCAR-3 ovarian; 8.57% (active) with HS 578T breast; 84.4% in the assay with NCI/ADR-RES ovarian; 47.9% with T-47D breast; 51.4% with BT-549 breast. Also, the growth was 44.7% in the assay with MDA-MB-435 melanoma; 39.2% with SW-620 colon; 10.6% with MCF7 breast; 20.2% with HCT-116 colon; 66.3% with HCC-2998 colon; 17.8% in the assay on KM12 colon. Besides, in the assay with MDA-MB-468 breast, the growth was 22%.

The values are drawn from PubChem BioAssay (NCI).
